Measured values: PubChem BioAssay (NCI)
The panel holds about 83,000 compounds, 20% with a hit somewhere; the sample as a whole holds those more often.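 Cells were grown in 96-well plates and exposed to the test compound at a single concentration for 48 hours; results are reported as percent growth, with values below 10 considered active.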 A number with no mark means an inactive call. Calls of active or inactive are those of the source.

Columns and labels:
Assay in all cases: NCI-60 one-dose screen, 48 h (100 = growth as untreated, 0 = no growth, -100 = all killed)
Details in all cases: 10 µM unless noted
HCT-15 colon = system: HCT-15 colon
HT29 colon = system: HT29 colon
SNB-75 CNS = system: SNB-75 CNS
SNB-19 CNS = system: SNB-19 CNS
U251 CNS = system: U251 CNS
PC-3 prostate = system: PC-3 prostate
SK-MEL-5 melanoma = system: SK-MEL-5 melanoma
UACC-62 melanoma = system: UACC-62 melanoma
LOX IMVI melanoma = system: LOX IMVI melanoma
SK-MEL-28 melanoma = system: SK-MEL-28 melanoma

Work on CCC(CC)(N(CC(=O)O)CC(=O)O)C(CC)(CC)N(CC(=O)O)CC(=O)O yielded a growth (HCT-15 colon) of 131%, a growth (HT29 colon) of 89.9% and a growth (SNB-75 CNS) of 108%. For the same molecule, the growth (SNB-19 CNS) was 107%, the growth (U251 CNS) was 102% and the growth (PC-3 prostate) was 85.1%. The growth (SK-MEL-5 melanoma) was 105%, the growth (UACC-62 melanoma) was 102% and the growth (LOX IMVI melanoma) was 98.6%. For the same molecule, the growth (SK-MEL-28 melanoma) was 108%.

CC(=O)N/C(=C1/OC(C(O)C(O)C(O)CO)CN1C)[P+](c1ccccc1)(c1ccccc1)c1ccccc1 (stereo not given) gave a growth (HCT-15 colon) of 98.5%, a growth (HT29 colon) of 115% and a growth (SNB-75 CNS) of 75.3%. For the same molecule, the growth (SNB-19 CNS) was 91.2%, the growth (U251 CNS) was 98% and the growth (PC-3 prostate) was 98.2%. It also gave a growth (SK-MEL-5 melanoma) of 95.5%, a growth (UACC-62 melanoma) of 98.6% and a growth (LOX IMVI melanoma) of 98.2%. The growth (SK-MEL-28 melanoma) was 106%.

With Fc1ccc(COc2ccc(Nc3ncnc4sc5c(c34)CCCC5)cc2)cc1 the growth (HCT-15 colon) was 92.6%, the growth (HT29 colon) was 77.8% and the growth (SNB-75 CNS) was 113%. The growth (SNB-19 CNS) was 100%, the growth (U251 CNS) was 90.8% and the growth (PC-3 prostate) was 72.2%. The growth (SK-MEL-5 melanoma) was 95.5%, the growth (UACC-62 melanoma) was 72.1% and the growth (LOX IMVI melanoma) was 99.5%. The growth (SK-MEL-28 melanoma) was 91.5%.

CCN(CCO)CC(C)Nc1ccc([N+](=O)[O-])c2sc3ccccc3c(=O)c12 (stereo not given) showed a growth (HCT-15 colon) of 27.2%, a growth (HT29 colon) of 11.3% and a growth (SNB-75 CNS) of 36.4%. The growth (SNB-19 CNS) was 43.2%, the growth (U251 CNS) was 26.7% and the growth (PC-3 prostate) was 28.3%. For the same molecule, the growth (SK-MEL-5 melanoma) was 12.3%, the growth (UACC-62 melanoma) was 29.8% and the growth (LOX IMVI melanoma) was 16.2%. The growth (SK-MEL-28 melanoma) was 44.4%.

COc1ccc2c(c1)c(-c1ccc(-c3cn(C)c4ccc(OC)cc34)[nH]1)cn2C was tested, and the growth (HCT-15 colon) was 4.19% (active), the growth (HT29 colon) was 48% and the growth (SNB-75 CNS) was 17.9%. For the same molecule, the growth (SNB-19 CNS) was 27.2%, the growth (U251 CNS) was -62.9% (active) and the growth (PC-3 prostate) was -11% (active). The growth (SK-MEL-5 melanoma) was 29.6%, the growth (UACC-62 melanoma) was 5.29% (active) and the growth (LOX IMVI melanoma) was -17.8% (active). For the same molecule, the growth (SK-MEL-28 melanoma) was -20.1% (active).

Oc1c(Cl)cc(Cl)c2ccc(Cn3cc(-c4cccc(C(F)(F)F)c4)nn3)nc12 was tested, and the growth (HCT-15 colon) was 40.5%, the growth (HT29 colon) was 89.2% and the growth (SNB-75 CNS) was 70%. The growth (SNB-19 CNS) was 95.6%, the growth (U251 CNS) was 93.6% and the growth (PC-3 prostate) was 83.1%. For the same molecule, the growth (SK-MEL-5 melanoma) was 98.2%, the growth (UACC-62 melanoma) was 82.1% and the growth (LOX IMVI melanoma) was 23.7%. For the same molecule, the growth (SK-MEL-28 melanoma) was 75.9%.

CCCCCCCCNc1cc2c3c(c1)CCCN3CCC2 was tested, and the growth (HCT-15 colon) was 17.9%, the growth (HT29 colon) was -9.19% (active) and the growth (SNB-75 CNS) was 35.9%. For the same molecule, the growth (SNB-19 CNS) was 17.5%, the growth (U251 CNS) was 15.5% and the growth (PC-3 prostate) was -0.993% (active). The growth (SK-MEL-5 melanoma) was -71.8% (active), the growth (UACC-62 melanoma) was 27.8% and the growth (LOX IMVI melanoma) was 2.21% (active). For the same molecule, the growth (SK-MEL-28 melanoma) was 48.9%.

Work on COc1cccc(OC)c1Oc1c(-c2nc3ccccc3s2)c(C)nn1-c1ccccc1 yielded a growth (HCT-15 colon) of 51.7%, a growth (HT29 colon) of 71.2% and a growth (SNB-75 CNS) of 74.8%. For the same molecule, the growth (SNB-19 CNS) was 92.7%, the growth (U251 CNS) was 84.8% and the growth (PC-3 prostate) was 51.1%. For the same molecule, the growth (SK-MEL-5 melanoma) was 73.7%, the growth (UACC-62 melanoma) was 56.2% and the growth (LOX IMVI melanoma) was 62.9%. It also gave a growth (SK-MEL-28 melanoma) of 106%.

With Cc1cc(N2CCN(C)CC2)nc(NCc2cc(Nc3ccnc4cc(Cl)ccc34)ccc2F)n1 the growth (HCT-15 colon) was -17.6% (active), the growth (HT29 colon) was -56.1% (active) and the growth (SNB-75 CNS) was 21.2%. For the same molecule, the growth (SNB-19 CNS) was 34.3%, the growth (U251 CNS) was -51.3% (active) and the growth (PC-3 prostate) was 28.6%. The growth (SK-MEL-5 melanoma) was -98% (active), the growth (UACC-62 melanoma) was -59.1% (active) and the growth (LOX IMVI melanoma) was -70.1% (active). The growth (SK-MEL-28 melanoma) was -75.4% (active).

O=C(/C=C/C12c3ccccc3C(c3ccccc31)C1C(=O)NC(=O)C12)c1ccccn1 (stereo not given) was tested, and the growth (HCT-15 colon) was -1.54% (active), the growth (HT29 colon) was 0.981% (active) and the growth (SNB-75 CNS) was 26.5%. The growth (SNB-19 CNS) was 1.14% (active), the growth (U251 CNS) was -28.9% (active) and the growth (PC-3 prostate) was 16.3%. For the same molecule, the growth (SK-MEL-5 melanoma) was 3.65% (active), the growth (UACC-62 melanoma) was -48.4% (active) and the growth (LOX IMVI melanoma) was -60.5% (active). The growth (SK-MEL-28 melanoma) was -33.2% (active).

Molecule O=C(NCc1ccc2c(c1)OCO2)NCC1CCCC(CNC(=O)NCc2ccc3c(c2)OCO3)C1 (stereo not given) has a growth (HCT-15 colon) of 99.2%, a growth (HT29 colon) of 110% and a growth (SNB-75 CNS) of 97.3%. It also gave a growth (SNB-19 CNS) of 87.7%, a growth (U251 CNS) of 103% and a growth (PC-3 prostate) of 102%. The growth (SK-MEL-5 melanoma) was 102%, the growth (UACC-62 melanoma) was 95.8% and the growth (LOX IMVI melanoma) was 97.9%. It also gave a growth (SK-MEL-28 melanoma) of 114%.

Cc1cc(C)cc(Nc2ccc([N+](=O)[O-])c(NCCN3CCOCC3)n2)c1 showed a growth (HCT-15 colon) of 11.5%, a growth (HT29 colon) of 13.4% and a growth (SNB-75 CNS) of 31.3%. It also gave a growth (SNB-19 CNS) of 43.9%, a growth (U251 CNS) of 20.8% and a growth (PC-3 prostate) of 17.2%. The growth (SK-MEL-5 melanoma) was -20.3% (active), the growth (UACC-62 melanoma) was 36.6% and the growth (LOX IMVI melanoma) was 15.7%. The growth (SK-MEL-28 melanoma) was 60.9%.

C=CCn1c(SCC(=O)Nc2ccc(C(=O)/C=C/c3ccc(OC)cc3)cc2)nnc1-c1ccccc1 gave a growth (HCT-15 colon) of 83.4%, a growth (HT29 colon) of 85.3% and a growth (SNB-75 CNS) of 70.6%. It also gave a growth (SNB-19 CNS) of 83.9%, a growth (U251 CNS) of 98.1% and a growth (PC-3 prostate) of 67.1%. For the same molecule, the growth (SK-MEL-5 melanoma) was 92.2%, the growth (UACC-62 melanoma) was 74.5% and the growth (LOX IMVI melanoma) was 87.2%. For the same molecule, the growth (SK-MEL-28 melanoma) was 89.4%.
